Data as given in PubChem BioAssay (NCI).
About 83,000 compounds went through this panel and 20% of them were active in at least one assay; those are over-represented in the sample as a whole.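 48-hour exposure, single concentration, 96-well plates; percent growth endpoint where 0 means no net growth. Active: below 10.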 A number with no mark means an inactive call. Calls of active or inactive are those of the source.

What follows are molecules tested on HT29 colon (assay: NCI-60 one-dose screen, 48 h (100 = growth as untreated, 0 = no growth, -100 = all killed)). Conditions: 10 µM unless noted.

Structure (SMILES) | growth
CSc1nnc(-c2cc3c([nH]c4ccccc43)c(-c3cccc(O)c3)n2)n1-c1ccccc1 | 41.3%
Nc1cc(C(=O)NC[C@H]2CN(c3ccc(N4CCC(C(=O)O)CC4)cc3)C(=O)O2)ccc1Cl | 104%
CC(C)(Sc1cc(C(C)(C)C)c(OC(=O)CCCC(=O)O)c(C(C)(C)C)c1)Sc1cc(C(C)(C)C)c(OC(=O)CCCC(=O)O)c(C(C)(C)C)c1 | 26.9%
C=CCn1c(SCC(=O)Nc2ccc(C(=O)/C=C/c3ccc(Cl)cc3)cc2)nnc1-c1ccc(Br)cc1 | 67.5%
CCOC(=O)c1nn(-c2ccc(S(N)(=O)=O)cc2)c2nc(C)cc(=O)n12 | 109%
CN(C)CCNC(=O)c1cc2c3cc(Cl)ccc3[nH]c2c2ncccc12 | 0.808% (active)
COc1ccccc1NC(=O)N=Nc1c(O)[nH]c2ccccc12 | 105%
CC(=O)N1N=C(c2ccc(C(F)(F)F)c(F)c2)CC1c1[nH]c(C)c(C(=O)NCC(F)(F)F)c1C (stereo not given) | 78.5%
O=C(/C=C(/C=C/c1ccc2[nH]ccc2c1)OB(F)F)/C=C/c1ccc2[nH]ccc2c1 | -55.7% (active)
CCOC(=O)c1cc2c(n1Cc1cc(OC)c(OC)c(OC)c1)-c1nc(N)sc1CCC2 | 19.3%
N#Cc1ccc(O)c(C2=NCC(c3ccccc3)O2)c1 (stereo not given) | 46.2%
CC(=O)c1c(C)nc(SCC(=O)Nc2cccc(O)c2)n1-c1ccc(Cl)cc1 | 102%
O=C(Nc1cccc2ccccc12)NC1CC1 | 114%
CCOC(=O)c1c2c(n3cccc(F)c13)C(=O)c1ncccc1C2=O | 8.73% (active)
O=c1c2ccccc2n2cnc3ccc(Cl)c1c32 | 73.4%
CC(C)c1ccc(-n2c(=S)[nH]c3sc4cc(O)ccc4c3c2=O)cc1 | 113%
N#Cc1c(-c2ccccc2)cc(-c2ccccc2)n(CCCC(=O)Nc2ccccc2N)c1=O | 49.5%
COc1cc2c(cc1OCCCN1CCN(CCCOc3cc4c(cc3OC)C(=O)N3CCC[C@H]3C=N4)CC1)C=CC(C)(C)O2 | -100% (active)
CCC(C(=O)[C@@H](C)[C@@H](O)[C@H](C)[C@@H]1O[C@@H]([C@@H](CC)C(=O)ONC(=O)c2ccccc2)CC[C@@H]1C)[C@H]1O[C@]2(C=CC(=O)[C@]3(CC[C@@](C)([C@H]4CC[C@](O)(CC)[C@H](C)O4)O3)O2)[C@H](C)C[C@@H]1C (stereo not given in full) | 20.6%
CN1C(=O)/C(=C\c2nc([P+](c3ccccc3)(c3ccccc3)c3ccccc3)c(N3CCOCC3)o2)SC1=S | 98.3%

Structure (SMILES) | growth
COc1ccc(/C=C/C(=O)c2cccc(OCCCCOc3cccc(C(=O)/C=C/c4ccc(OC)c(OC)c4)c3)c2)cc1OC | 92%
O=S(=O)(Nc1cc(Cl)ccc1Cl)c1ccc(-c2cnc(C3CC3)o2)cc1 | 5.45% (active)
C=C1C(=O)O[C@H]2[C@H]1CC/C(COC(=O)c1cc3ccccc3s1)=C\CC[C@@]1(C)O[C@@H]21 | -75.4% (active)
N=C(N)c1ccc(-c2ccc(-c3ccccc3)o2)cc1 | -76.5% (active)
c1cnc2c(-c3nc4ccc5[nH]ncc5c4c4c3CCCC4)c[nH]c2c1 | 14.9%
Cc1nc2sc(C(=O)Nc3cccc(Br)c3)c(N)c2cc1C(O)c1ccccc1 (stereo not given) | 18.1%
Cn1ccnc1C(=O)/C=C/c1ccc(CC(=O)Nc2cc(C(F)(F)F)cc(C(F)(F)F)c2)cc1 | 66.4%
C=C1C(=O)O[C@H]2[C@H]1CC/C(Cn1cc(-c3ccccc3)nn1)=C\CC[C@@]1(C)O[C@@H]21 | -58.3% (active)
Oc1c(I)cc(I)cc1CNCc1ccccn1 | 36.6%
CCOC(=O)c1cc2c(n1C)-c1nc(NC(C)=O)sc1CCC2 | 88%
COc1c(C(=O)Nc2ccc(C)c(Br)c2)ccc2ccccc12 | 78.5%
O=C(Nc1ccc(Oc2cccc(F)c2)c(Cl)c1)c1cccnc1 | 12.7%
COC12C=C/C(=C(/C(=O)OCc3ccncn3)C(=O)CCCCCCCCC3(OC)C=C/C(=C(/C(=O)OCc4ccncn4)C(=O)CCCCCCCC1)O3)O2 | 12.5%
COC1=CC(c2ccc[nH]2)=N/C1=C\c1[nH]c(C)c(C(=O)OC(C)C)c1C | -11.6% (active)
O=C(Nc1cccc(Cl)c1)Nc1cccc(Cn2c(=O)[nH]c3ccc(Oc4ncccn4)cc3c2=O)c1 | 38.8%
Cc1ccc(C)n1-c1ccccc1-n1c(C)ccc1C | 103%
COc1ccc(/C=C/C(=O)c2ccc(Nc3ccnc4cc(Cl)ccc34)cc2)cc1 | 45%
CCN(CC)c1ccc(\C=N/N=C(N)/C(N)=N\N=C/c2ccc(N(CC)CC)cc2)cc1 | 99.2%
O=[N+]([O-])c1cccc(-c2nc3cc4nc5ccccc5[nH]c4cc3n2)c1 | 100%
COc1ccc(/C=C(\C#N)n2nnc3cc(Cl)ccc32)cc1 | 2.07% (active)
